# PubChem BioAssay (EPA / NIEHS)
# Values joined by “and” are separate entries in the source; they are usually repeats but may differ in a detail not shown here. Equal entries are not always repeated. Some structures have more than one record in an assay (separate samples or runs), and their calls can disagree. Active and inactive are the calls of the source. Rule for the calls: active = hit-call score of the fitted dose curve at least 0.9, where 1 is the maximum; inactive = score below 0.9.
# Read-out: CFLAR gene, CFLAR (gene 8837)
# Test: LTEA_HepaRG_CFLAR: Life Technologies and Expression Analysis (LTEA) Assay for CFLAR gene using HepaRG (AID 2283455)
# Details: mRNA level, 48 h; actives raise or lower the signal
# Protocol: LTEA_HepaRG is a cell based, multiplexed-readout assay that uses HepaRG, a human liver cell line, with measurements taken at 48 hours after chemical dosing on a 96-well plate.LTEA_HepaRG_CFLAR is one of 102 assay component(s) measured in the LTEA HepaRG cell culture assay. It is a marker of Cell proliferation, survival, death.Data from the assay component LTEA_HepaRG_CFLAR was analyzed into 1 endpoint. This assay endpoint, LTEA_HepaRG_CFLAR, was analyzed with bidirectional fitting relative to DMSO as the negative control and baseline of activity. Using a type of inducible reporter, measures of mRNA induction for gain or loss-of-signal activity can be used to understand regulation of transcription factor activity. To generalize the intended target to other relatable targets, this assay endpoint is annotated to the cell cycle intended target family, where the subfamily is Cell proliferation, survival, death.
# A total of 1060 chemcials from the ToxCast library were tested in eight-point concentration-response experiments. Cell culture and cytotoxicity assays were conducted at Thermo Fisher Scientific's Custom Services facility (Madison, WI). A single lot of human HepaRG cells (Thermo Fisher Scientific, Frederick, MD) was used for the cell culture experiments. 96-well format collagen type I coated plates of human HepaRG cells were prepared using established methods. Briefly, cryopreserved HepaRG cells were thawed, plated at a density of approximately 100,000 cells/well in HepaRG Thaw, Plate, and General Purpose media (HPRG770, Thermo Fisher Scientific), and incubated for 48 hours. 0.5% DMSO was selected as vehicle control to balance the requisite need of DMSO in HepaRG cultures to maintain differentiation (for example, baseline metabolism, proportions of hepatocytes vs. cholangiocytes), while enabling further hepatic receptor pathway activation (for example, PXR and CAR) in response to chemical exposure. 48 hours after plating, the culture medium was replaced with HepaRG Serum-Free Incudtion Media. Cells were exposed to each test chemical in duplicate and maintained in CO2 incubators for another 48 hours. Chemical plates were thawed to room temperature and 200x concentrations of treatment groups were prepared. 8-point conentration-reponse curves were made with the highest exposure at 100 uM, followed by half-log dilutions, all in 0.5% DMSO. Each test plate contained variouse controls, induction positive controls (1mM phenobarbital), cytotoxicity positive controls ([…] aflatoxin B1), vehicle controls (0.5% DMSO), and total lysis controls (0.5% DMSO). Cell morphology images were taken using an Essen IncuCyte FLR automated microscope, with six 96-well plates imaged in about 24 minutes. Images were captured and exported and JPEG files. Spent culture media was transfered to black-well plates for the LDH assay, and remaining media was sorted at -80 C for later use. Cells were treated with RLT buffer and frozen until shipped for gene expression analysis. Total RNA was isolated from the cell suspension in 75 uL of Buffer RLT (Qiagen, Germantown, MD 20874) by Quintiles/Expression Analysis (Durham, NC) using a custom isolation procedure. Total RNA from each plate well was transferred to a preamplification plate. Fluidigm's 96.96 Dynamic ArrayTM (Fluidigm, Amsterdam, the Netherlands) technology was used for gene expression analyses by quantitative reverse transcription polymerase chain reaction (qRT-PCR, performed by Quintiles/Expression Analysis, Durham, NC)89. Standard TaqManTM Assays (Applied Biosystems/ThermoFisher Scientific, Foster City, CA) were used to assess the expression of 93 genes selected based on their selectivity and sensitivity to important hepatic receptors known to be modulated by environmental chemicals; importance in human hepatocyte functionality; and hepatotoxicity. […]
Structure (SMILES),outcome,AC50
OC(c1ccc(Cl)cc1)(c1cncnc1)c1ccccc1Cl (stereo not given),inactive,–
CCON=C(CC)C1=C(O)CC(c2c(C)cc(C)cc2C)CC1=O (stereo not given),inactive,–
CC1=C(C(=O)Nc2ccccc2)SCCO1,–,50 µM (active)
CON(C)C(=O)Nc1ccc(Cl)c(Cl)c1,inactive,–
CCCCNC(=O)n1c(NC(=O)OC)nc2ccccc21,inactive,–
Fc1ccc(Oc2ccnc3cc(Cl)cc(Cl)c23)cc1,inactive,–
CCOP(=S)(OCC)SCn1c(=O)oc2cc(Cl)ccc21,inactive,–
CCOC(=O)CC(SP(=S)(OC)OC)C(=O)OCC (stereo not given),inactive,–
COc1nc(NC(C)C)nc(NC(C)C)n1,inactive,–
COc1cnc(OC)n2nc(NS(=O)(=O)c3c(OCC(F)F)cccc3C(F)(F)F)nc12,inactive,–
CC(C)C1(C)N=C(c2nc3ccccc3cc2C(=O)O)NC1=O (stereo not given),inactive,–
CCNc1nc(Cl)nc(NCC)n1,inactive,–
CCNc1nc(Cl)nc(NC(C)C)n1,inactive,–
N#CC(CCc1ccc(Cl)cc1)(Cn1cncn1)c1ccccc1 (stereo not given),inactive,–
COC(=O)C=C(C)OP(=O)(OC)OC,inactive,–
CCOC(=O)C(Cl)Cc1cc(-n2nc(C)n(C(F)F)c2=O)c(F)cc1Cl (stereo not given),inactive,–
CO/C=C(/C(=O)OC)c1ccccc1Oc1cc(Oc2ccccc2C#N)ncn1,inactive,30.5 µM (active)
N#Cc1cc(Br)c(O)c(Br)c1,–,10 µM (active)
CCOc1cc(Oc2ccc(C(F)(F)F)cc2Cl)ccc1[N+](=O)[O-],inactive,–

Structure (SMILES),outcome,AC50
C=CCC1=C(C)[C@@H](OC(=O)[C@@H]2[C@@H](C=C(C)C)C2(C)C)CC1=O,inactive,–
CS/C(C)=N/OC(=O)N(C)SN(C)C(=O)O/N=C(\C)SC,inactive,–
CC(Oc1ccc(Cl)cc1Cl)C(=O)O (stereo not given),inactive,–
COC(=O)c1ccccc1C(=O)OC,inactive,–
COP(N)(=O)SC (stereo not given),inactive,–
Cc1c(F)c(F)c(COC(=O)C2C(/C=C(\Cl)C(F)(F)F)C2(C)C)c(F)c1F (stereo not given),inactive,–
O=C(O)c1nc(Cl)ccc1Cl,inactive,–
Cc1cc(Cl)ccc1OCC(=O)O,inactive,–
CCc1nn(C)c(C(=O)NCc2ccc(C(C)(C)C)cc2)c1Cl,–,30.6 µM (active)
CC(C)Oc1cc(-n2nc(C(C)(C)C)oc2=O)c(Cl)cc1Cl,inactive,–
CCCCNC(=O)OCC#CI,inactive,–
O=C(Nc1ccccc1)Nc1ccnc(Cl)c1,inactive,–
COc1ccc(C(c2ccc(OC)cc2)C(Cl)(Cl)Cl)cc1,inactive,–
Oc1ccccc1-c1ccccc1,inactive,–
COP(=S)(OC)Oc1nc(Cl)c(Cl)cc1Cl,inactive,–
CN(C)C(=S)SSC(=S)N(C)C,inactive,–
CCCN(CCC)c1c([N+](=O)[O-])cc(S(N)(=O)=O)cc1[N+](=O)[O-],inactive,75.8 µM (active) and 76.8 µM (active)
O=C(O)COc1nc(Cl)c(Cl)cc1Cl,inactive,–
CNC(=S)S,inactive,–
